# In ChEMBL document CHEMBL3988442, “University of Dundee, Small-Polar-MMV Screening Library” (2021):
# Hit rate of the full screen: of about 66,000 compounds, about 960 (1.5%) showed an effect of 50% or more. The list comes from a sample in which strong results are over-represented; it also holds similar structures and randomly drawn compounds.
# Tested on: Trypanosoma brucei
# Assay: Trypanosoma brucei 72 hour study
# Assay type: functional, organism-based
# Design: scale not given: in the data most compounds retested in dose-response had high values
smiles,measurement,setting,value
CN(C)c1nc(NCCCN2CCc3ccccc32)ncc1F,Percent Effect,"30 µM, 30.03 µM",-2.481%
CC1CCN(c2ncc3c(n2)CN(Cc2cccc(F)c2)C3=O)CC1,Percent Effect,"30 µM, 30.03 µM",-36.51%
Cl.c1cn(-c2cnc(C3CCCNC3)cn2)cn1 (centres undefined),Percent Effect,"30.3 µM, […]",-22.3%
Cc1ccnc(NC(=O)C2CCN(CCCn3ccnc3)CC2)c1,Percent Effect,"30 µM, 30.03 µM",-9.272%
Cc1ncn(CCNC(=O)Nc2ccc(OC(F)(F)F)cc2)c(=O)c1C,Percent Effect,"30 µM, 30.03 µM",-6.151%
Cc1cc(C2CCCN(Cc3nc(Cc4ccccc4)no3)C2)n[nH]1 (centres undefined),Percent Effect,"30 µM, 30.03 µM",-33.51%
Cc1ccc(CN2CCC3(CC2)CC(N2CCN(C)CC2)CO3)s1.O=C(O)C(F)(F)F.O=C(O)C(F)(F)F.O=C(O)C(F)(F)F (centres undefined),Percent Effect,"30.3 µM, […]",-296.4%
Cc1cncc(C(=O)N2CC[C@@]3(C[C@H](NS(C)(=O)=O)CCO3)C2)c1.O=C(O)C(F)(F)F,Percent Effect,"30.3 µM, […]",-90.12%
CCN1CCCn2c(nc(CNC(=O)c3cnoc3C)cc2=O)C1.O=C(O)C(F)(F)F,Percent Effect,"30 µM, 30.03 µM",9.742%
CN(C)S(=O)(=O)N1CCCC(c2cccc(Cc3ccccc3F)n2)C1 (centres undefined),Percent Effect,"30.3 µM, […]",46.46%
c1ccc(Cc2cccc(C3CCCN3C3CCOCC3)n2)cc1 (centres undefined),Percent Effect,"30.3 µM, […]",101%
CN1CCCC1c1cccc(Cc2ccccc2F)n1 (centres undefined),Percent Effect,"30.3 µM, […]",101.4%
CN(C)S(=O)(=O)N1CCCC(c2cccc(Cc3ccccc3)n2)C1 (centres undefined),Percent Effect,"30 µM, 30.03 µM",-81.93%
CN(C)S(=O)(=O)N1CCCC(c2cccc(Cc3ccc(F)cc3)n2)C1 (centres undefined),Percent Effect,"30.3 µM, […]",41.5%
Fc1cccc(Cc2cncc(C3CCCN3C3CCOCC3)n2)c1 (centres undefined),Percent Effect,"30.3 µM, […]",9.592%
CS(=O)(=O)N1CCCC1c1cccc(Cc2ccccc2F)n1 (centres undefined),Percent Effect,"30.3 µM, […]",0.4351%
CN(C)S(=O)(=O)N1CCCC(c2cccc(Cc3ccc(Cl)cc3)n2)C1 (centres undefined),Percent Effect,"30.3 µM, […]",99.29%
c1ccc(Cc2cncc(C3CCCN3C3CCOCC3)n2)cc1 (centres undefined),Percent Effect,"30.3 µM, […]",-18.14%
COCCCNc1c(-c2ccc(Cl)cc2)c(=O)c1=O,Percent Effect,"30.3 µM, […]",13.47%
O=C(c1cnccn1)N1CCCC(Cc2cccc3ncccc23)C1 (centres undefined),Percent Effect,"30.3 µM, […]",-10.31%
CN(C)C(=O)[C@@H]1CCO[C@@H]2CCN(CCOCc3ccccc3)C[C@H]21.O=C(O)C(F)(F)F,Percent Effect,"30.3 µM, […]",-3.678%
CC(C)(C)c1nc(NS(=O)(=O)c2ccccc2F)no1,Percent Effect,"30 µM, 30.03 µM",-17.01%
O=C(NCC1CC1)C1CCC2(CCN(C(=O)c3ccncc3)CC2)O1.O=C(O)C(F)(F)F (centres undefined),Percent Effect,"30.3 µM, […]",-42.23%
Cc1noc(C)c1CN1CCO[C@H]2[C@H](Oc3ncccc3F)CC[C@@H]21.O=C(O)C(F)(F)F.O=C(O)C(F)(F)F,Percent Effect,"30 µM, 30.03 µM",-9.669%
CCCN(CCc1ccccn1)C(=O)CCc1cnn(C)c1,Percent Effect,"30 µM, 30.03 µM",-34.35%
CCN(CC)Cc1ccc(C(=O)N2CCCC2Cn2cccn2)cc1 (centres undefined),Percent Effect,10 µM,-13.25%
CCc1cnc(CN(C)C2CCN(CC(=O)Nc3nccs3)C2)o1 (centres undefined),Percent Effect,10 µM,-37.99%
COc1ccc(N2Cc3nc(=O)n(Cc4cccc(F)c4)n3C2=O)cc1,Percent Effect,"30 µM, 30.03 µM",-5.99%
CCN1CCn2c(C)cnc2C12CCN(C(=O)NCC(C)C)CC2.O=C(O)C(F)(F)F,Percent Effect,"30.3 µM, […]",-30.2%
O=C(Nc1ccccn1)C1CC(=O)N(Cc2ccccn2)C1 (centres undefined),Percent Effect,"30 µM, 30.03 µM",-8.332%
COc1ncccc1NC(=O)C1CC(=O)N(Cc2ccccn2)C1 (centres undefined),Percent Effect,"30 µM, 30.03 µM",55.04%
Cc1ccc(Cl)cc1NC(=O)C1CC(=O)N(Cc2ccccn2)C1 (centres undefined),Percent Effect,"30 µM, 30.03 µM",8.87%
CC(C)(C)NC(=O)CCOc1cccc(F)c1,Percent Effect,10 µM,-74.47%
COc1ccccc1CN1CC[C@]2(C[C@@H](OC)CO2)C1.O=C(O)C(F)(F)F,Percent Effect,"30 µM, 30.03 µM",-26.27%
Cc1nn(C)c2c(NCCCn3cccn3)nc(C(C)C)nc12,Percent Effect,"30.3 µM, […]",-9.582%
COc1cc(C(=O)NCCc2ccc(OC)c(OC)c2)on1,Percent Effect,"30.3 µM, […]",8.881%
COc1cc(C(=O)NCCc2ccccc2OC)on1,Percent Effect,"30.3 µM, […]",101.4%
COc1cc(C(=O)NCCCc2ccccc2)on1,Percent Effect,"30.3 µM, […]",10.61%
Cc1occc1C(=O)N1CCC2(CCN(Cc3ccccn3)C2=O)C1.O=C(O)C(F)(F)F (centres undefined),Percent Effect,"30 µM, 30.03 µM",-18.48%
Cc1cc(C)nc(N2CCN(Cc3nccn3C)CC2)n1.O=CO,Percent Effect,"30.3 µM, […]",-2.711%
Cc1noc(C)c1CN1C[C@@H](OCc2ccccn2)[C@H]2OCCC[C@H]21.O=C(O)C(F)(F)F.O=C(O)C(F)(F)F,Percent Effect,"30 µM, 30.03 µM",-32.5%
O=C(O)C(F)(F)F.O=c1ccc2c([nH]1)CCC(NCc1ccc3c(c1)OCO3)C2 (centres undefined),Percent Effect,"30.3 µM, […]",-24.67%
CC(C)CCN1C2(CCN(C(=O)CN(C)C)C2)c2ccccc2S1(=O)=O.O=C(O)C(F)(F)F (centres undefined),Percent Effect,"30.3 µM, […]",-2.24%
COc1ccc2c(c1)OC1(CCN(Cc3ccccc3C)CC1)CC2=O,Percent Effect,"30.3 µM, […]",99.25%
same,Percent Effect,"10 mM, 10 mM as filed; unlikely as a test dose",-45.93%
COc1ccc2c(c1)OC1(CCN(Cc3cccc(C)c3)CC1)CC2=O,Percent Effect,"30.3 µM, […]",-0.9536%
same,Percent Effect,"10 mM, 10 mM as filed; unlikely as a test dose",-48.74%
COc1ccc2c(c1)OC1(CCN(Cc3ccc(C)cc3)CC1)CC2=O,Percent Effect,"30.3 µM, […]",-15.07%
same,Percent Effect,"10 mM, 10 mM as filed; unlikely as a test dose",-53.52%
